Screening results: PubChem, Broad Institute
NFkB SMM: binds human NF-kappa-B p105 on microarray | 17,000 compounds, 1.3% hits | P19838 | calls only | Small molecule microarray, anti-His fluorescence binding;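 active = spot fluorescence over background significantly raised, with a chance value under 7% in all four replicate spots of the compound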;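 also: probe protein is his-tagged human p50 processed subunit at 1 µg/ml; raw spot fluorescence signals with no normalization applied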
mut p53 SMM: binds human mutant p53 on microarray; AID 624136; small molecule microarray binding, anti-GST fluorescence; 17,000 compounds, 0.4% hits; calls only;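 active = compounds whose four printed spots each glow above background more than chance allows, each with a p-value under 7%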
Myc binder: binds human c-Myc on microarray; small molecule microarray, His-c-Myc binding, anti-His fluorescence; calls only; 17,000 compounds, 1.5% hits; AID 624141;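 active = spot fluorescence over background with P-value below 7% in all four replicate spots, showing protein binding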;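 also: score is binary with 100 for all four spots passing and 0 otherwise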
STAT3 binder: STAT3 (human) binding; P40763; Small molecule microarray, His-STAT3 binding, anti-His fluorescence; calls only; 17,000 compounds, 0.2% hits;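 active = compounds whose four printed spots each show fluorescence over background unusually high for their array block, chance value under 7%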
Active calls of the source: *; i = inactive; + = active, no number. An excerpt weighted towards active compounds, which were near 2.5% of everything screened.

SMILES	NFkB SMM	mut p53 SMM	Myc binder	STAT3 binder
CCOC(=O)[C@@H]1[C@@H]2NC(=O)N(C)[C@@]1(COCc1ccc(OC)cc1)Oc1ccccc12	i	i	i	i
C=C1[C@@H](C)[C@H]2[C@H](Cc3ccccc3)NC(=O)[C@]23[C@H](OC(C)=O)C=C[C@](C)(O)C(=O)[C@@H](C)C/C=C/[C@H]3[C@@H]1O	i	i	i	i
Cc1cc(SCc2sc(-c3ccc(C(F)(F)F)c(F)c3)nc2C)ccc1OCC(=O)O	i	i	+	i
CC(CO)NC(=O)C1C=C2c3cccc4[nH]cc(c34)CC2N(C)C1 (stereo not drawn)	i	i	+	i
